Measured values taken from PubChem BioAssay.
Active and inactive are the calls of the source. Unless noted, no rule for the calls is given here.

Legend:
[1] = compound effects on lung adenocarcinoma cell viability – A549, calcein-AM fluorescence, 48 h, basal, profiling panel (AID 1162); conditions: higher = more signal; also: test concentration not given here
[2] = compound effects on differentiated 3T3-L1 adipocyte viability – cell-based, 3T3-L1 adipocytes, calcein-AM fluorescence, 48 h, basal, profiling panel (AID 1163); conditions: 3T3-L1 adipocytes viability, higher = more signal; also: test concentration not given here
[3] = compound effects on hepatocellular carcinoma cell viability – HepG2, calcein-AM fluorescence, 48 h, basal, profiling panel (AID 1164); conditions: higher = more signal; also: test concentration not given here
[4] = compound effects on multiple myeloma cell viability – MM1S, calcein-AM fluorescence, 48 h, basal, profiling panel (AID 1165); conditions: higher = more signal; also: test concentration not given here
[5] = calcein-AM signal in unstimulated myeloma cells – cell-based, calcein-AM fluorescence, 48 h, PK04 Diversity Set, profiling panel (AID 1166); conditions: RPMI8226 myeloma viability, higher = more signal;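 also: cells grown under basal conditions without added stimulus; test concentration not given here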
[6] = JC-1 mitochondrial signal, unstimulated HepG2 cells – cell-based, JC-1 fluorescence, 24 h, 100 nL compound, profiling panel (AID 1167); conditions: HepG2 mitochondrial potential, higher = more signal; also: test concentration not given here
[7] = JC-1 mitochondrial signal, unstimulated adipocytes – cell-based, JC-1 fluorescence, 3T3-L1 adipocytes, 24 h, 100 nL compound, profiling panel (AID 1168); conditions: JC-1 mitochondrial fluorescence, higher = more signal, called active from +8 up or from −8 down; also: test concentration not given here
[8] = JC-1 mitochondrial signal, unstimulated myeloma cells – cell-based, JC-1 fluorescence, RPMI8226, 24 h, 100 nL compound, profiling panel (AID 1169); conditions: JC-1 mitochondrial potential fluorescence, higher = more signal; also: test concentration not given here
[9] = JC-1 mitochondrial signal, unstimulated MM1S myeloma – cell-based, JC-1 fluorescence, 24 h, 100 nL compound, profiling panel (AID 1170); conditions: MM1S mitochondrial potential, higher = more signal; also: test concentration not given here
[10] = resazurin metabolic signal in A549 cells – cell-based, resazurin fluorescence, 24 h, PK04 Diversity Set, profiling panel (AID 1171); conditions: A549 viability, higher = more signal, called active from +8 up or from −8 down; also: test concentration not given here
[11] = resazurin metabolic signal in HepG2 cells – cell-based, resazurin fluorescence, 24 h, PK04 Diversity Set, profiling panel (AID 1172); conditions: HepG2 viability, higher = more signal; also: test concentration not given here
[12] = budding yeast growth changes without added modifier – OD600, strain BY4716, 24 h, basal condition, primary screen (AID 1173); conditions: S. cerevisiae BY4716 growth, OD600, 24 h; higher = more signal, called active from +8 up or from −8 down
[13] = viability profiling in MM1S myeloma cells – cell-based, resazurin fluorescence, basal, 24 h, PK04 Diversity Set, profiling panel (AID 1174); conditions: higher = more signal, called active from +8 up or from −8 down; also: test concentration not given here
[14] = target: Dihydroorotate dehydrogenase (quinone), mitochondrial (Plasmodium falciparum (isolate 3D7)) (UniProt Q08210); test: inhibition of P. falciparum DHODH – biochemical, C-terminal His tag, absorbance 600 nm, primary screen (AID 1175); conditions: PfDHODH enzyme, DCIP absorbance 600 nm; higher = more signal, called active from +8 up or from −8 down;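 also: recombinant parasite enzyme with a five histidine tag at its C terminus; test concentration not given here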
Chain of Dihydroorotate dehydrogenase (quinone), mitochondrial (Plasmodium falciparum (isolate 3D7)) (Q08210 whole entry, looked up): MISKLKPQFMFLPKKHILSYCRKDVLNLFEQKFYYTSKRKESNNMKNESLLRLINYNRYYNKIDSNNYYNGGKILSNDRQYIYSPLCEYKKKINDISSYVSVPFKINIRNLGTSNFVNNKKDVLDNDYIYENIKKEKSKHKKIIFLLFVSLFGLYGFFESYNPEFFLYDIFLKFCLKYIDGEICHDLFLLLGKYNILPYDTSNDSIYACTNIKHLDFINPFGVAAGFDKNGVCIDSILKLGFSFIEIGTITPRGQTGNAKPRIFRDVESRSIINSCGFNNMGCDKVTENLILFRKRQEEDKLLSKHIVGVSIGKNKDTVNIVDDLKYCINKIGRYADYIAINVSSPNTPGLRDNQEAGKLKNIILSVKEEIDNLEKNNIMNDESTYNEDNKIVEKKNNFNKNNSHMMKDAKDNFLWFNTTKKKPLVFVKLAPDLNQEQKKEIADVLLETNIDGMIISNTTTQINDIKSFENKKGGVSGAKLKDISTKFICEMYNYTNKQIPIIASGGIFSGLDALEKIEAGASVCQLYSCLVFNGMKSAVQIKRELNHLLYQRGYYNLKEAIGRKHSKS

[15] = inhibition of PAO1 biofilm formation – strain PAO1, LB-PBS medium, absorbance 600 nm, primary screen (AID 1176); also: test concentration not given here; conditions: P. aeruginosa PAO1 growth/biofilm, A600, 12 h; higher = more signal
[16] = growth modulation of vineyard yeast isolate – strain RM11-1a, OD600, basal, 24 h, primary screen (AID 1177);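 also: cultures grown under basal conditions with no added stressor; test concentration not given here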; conditions: S. cerevisiae RM11-1a growth, OD600, 24 h; higher = more signal, called active from +8 up or from −8 down
[17] = growth of efflux-deficient E. coli DRC39 – strain DRC39, OD650, 24 h, E. coli filamentation inducers, primary screen (AID 1178);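 also: growth measured as culture turbidity by optical density at 650 nm; test concentration not given here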; conditions: E. coli DRC39 acrAB, higher = more signal, called active from +8 up or from −8 down
[18] = growth of efflux-deficient E. coli DRC39 – strain DRC39, OD650, 48 h, E. coli filamentation inducers, primary screen (AID 1179);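 also: screen aims at cell division blockers that make cells filament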; conditions: E. coli DRC39 delta-acrAB growth, higher = more signal, called active from +8 up or from −8 down
[19] = viability profiling in RPMI8226 myeloma cells – cell-based, resazurin fluorescence, basal, 24 h, PK04 Diversity Set, profiling panel (AID 1180); conditions: higher = more signal;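 also: RPMI8826 multiple myeloma cell line at 5000 cells per well; test concentration not given here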
[20] = target: E3 ubiquitin-protein ligase XIAP (Homo sapiens) (UniProt P98170); test: small molecules binding XIAP protein – biophysical, small-molecule microarray, fluorescence 635 nm, primary screen (AID 1181); conditions: higher = more signal;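 also: score merges 667 nm emission and signal to noise over triplicate slides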
Chain of E3 ubiquitin-protein ligase XIAP (Homo sapiens) (P98170 whole entry, looked up): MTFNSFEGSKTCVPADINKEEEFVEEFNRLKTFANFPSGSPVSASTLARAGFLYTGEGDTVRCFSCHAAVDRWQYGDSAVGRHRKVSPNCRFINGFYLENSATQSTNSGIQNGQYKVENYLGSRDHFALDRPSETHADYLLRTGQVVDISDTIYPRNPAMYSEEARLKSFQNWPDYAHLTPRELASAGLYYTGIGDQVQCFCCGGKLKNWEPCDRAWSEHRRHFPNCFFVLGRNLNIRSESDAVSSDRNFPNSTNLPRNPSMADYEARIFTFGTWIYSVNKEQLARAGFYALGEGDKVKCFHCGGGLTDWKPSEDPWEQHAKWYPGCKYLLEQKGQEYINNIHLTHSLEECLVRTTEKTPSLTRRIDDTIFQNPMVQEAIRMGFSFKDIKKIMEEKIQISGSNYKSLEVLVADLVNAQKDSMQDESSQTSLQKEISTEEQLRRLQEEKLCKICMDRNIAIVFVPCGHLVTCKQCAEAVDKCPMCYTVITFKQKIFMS

SMILES	z-score [1]	z-score [2]	z-score [3]	z-score [4]	z-score [5]	z-score [6]	z-score [7]	z-score [8]	z-score [9]	z-score [10]	z-score [11]	z-score [12]	z-score [13]	composite z-score [14]	z-score [15]	z-score [16]	z-score [17]	z-score [18]	z-score [19]	composite z-score [20]
CC(C)NC(=O)[C@@H]1c2ccccc2C(=O)N(Cc2ccc(OC(F)(F)F)cc2)[C@H]1c1ccc(CO)cc1	0.531	1.34	-0.315	1.09	-1.85	2.18	-1.32 (inactive)	0.24	-0.498	0.0746 (inactive)	-1.14	0.924 (inactive)	0.155 (inactive)	-4.48 (inactive)	0.627 (inactive)	0.91 (inactive)	-0.386 (inactive)	-0.664 (inactive)	0.808	-0.16
CCCN1C(=O)[C@@]2(c3ccc([N+](=O)[O-])cc3)CC(=O)N(CC34CC5CC(CC(C5)C3)C4)[C@@H]2c2ccc(CO)cc21	0.129	-0.4	-0.301	-0.194	0.448	-0.885	-0.656 (inactive)	0.282	-0.315	0.0382 (inactive)	-0.113	-0.547 (inactive)	-0.148 (inactive)	-4.78 (inactive)	0.186 (inactive)	-0.664 (inactive)	0.2 (inactive)	-0.255 (inactive)	-0.559	0.0666
C=C(COC)/C(=C/C[C@H](OC(C)=O)c1ccccc1OCCO)c1cc(C(=O)OC)ccc1OC	-0.168	1.66	-0.63	-3.06	-1.74	0.532	-0.112 (inactive)	0.0983	-1.29	-0.0553 (inactive)	-0.216	-1.14 (inactive)	0.181 (inactive)	-1.68 (inactive)	-0.718 (inactive)	0.0505 (inactive)	-0.474 (inactive)	-0.653 (inactive)	-0.776	-0.239
C=CC[C@@]1(C(=O)N(C)C)N=C(c2ccc(OCCCO)cc2)O[C@@H]1c1ccccc1CN=[N+]=[N-]	1.01	-0.114	1.41	-1.81	-1.58	1.67	0.53 (inactive)	-0.797	-0.479	0.189 (inactive)	-0.0494	-0.266 (inactive)	-0.138 (inactive)	0.59 (inactive)	-0.345 (inactive)	0.586 (inactive)	0.159 (inactive)	0.374 (inactive)	-0.368	-0.163
COc1ccc(C(=O)Nc2ccc(CN3C(=O)[C@@]4(O[C@@H](CCn5cc(CCO)nn5)[C@H]([Si](C)(C)c5ccc(OC)cc5)[C@H]4C)c4ccccc43)cc2)cc1	-0.883	-0.319	-3.14	-2.68	-4.27	-1.29	-0.201 (inactive)	-0.913	-2.22	-3.31 (inactive)	-3.26	-5.03 (inactive)	-4.02 (inactive)	0.483 (inactive)	0.863 (inactive)	2.47 (inactive)	1.07 (inactive)	-0.101 (inactive)	-3.35	-0.0871
CC1CC/C=C\[C@H]2OC34C=CCN(c5ccc6ccccc6c5)C(=O)[C@H]3N(C(C)CO)C(=O)[C@@H]4C2C(=O)O1 (stereo not given in full)	-0.326	-4.43	1.05	1.6	-0.311	0.333	0.0486 (inactive)	0.195	-0.532	-0.0299 (inactive)	-0.0727	-0.36 (inactive)	-0.304 (inactive)	0.631 (inactive)	-0.236 (inactive)	0.853 (inactive)	0.0825 (inactive)	0.509 (inactive)	0.762	-0.208
COC(=O)[C@@]1(Cc2ccccc2)[C@H]2c3cc(C(=O)N(C)C)n(Cc4ccc(C(F)(F)F)nc4)c3C[C@H]2CN1C(=O)c1ccccc1	-1.28	0.286	-0.628	-0.214	-0.559	1.71	-1.09 (inactive)	-0.727	-0.79	0.22 (inactive)	-0.634	2.47 (inactive)	-1.11 (inactive)	-0.125 (inactive)	0.563 (inactive)	1.02 (inactive)	-0.46 (inactive)	0.03 (inactive)	-0.693	-0.242
C=CCC(OC(C)=O)[C@@H]1[C@@H](N(Cc2ccc(-c3cccc(C(F)(F)F)c3)o2)C(=O)c2ccc(-c3ccccc3)cc2)c2cc(OCCCO)ccc2N1C(=O)c1ccc2ccccc2c1 (stereo not given in full)	0.965	1.28	0.612	0.0723	-0.164	2.76	-0.081 (inactive)	0.677	0.681	0.919 (inactive)	0.393	0.488 (inactive)	0.314 (inactive)	-0.0636 (inactive)	-0.452 (inactive)	1.27 (inactive)	0.391 (inactive)	0.412 (inactive)	0.881	-0.0889
